Compound activity as filed in PubChem BioAssay.
FAS TE block: FAS thioesterase domain inhibitors, primary screen, biochemical, fluorescence intensity, uHTS; recombinant FAS-TE, OMFH fluorogenic substrate, fluorescence endpoint; AID 602261, 2012; inhibition, % at 15 µM; 360,000 tested, 0.67% active; Fatty acid synthase (Homo sapiens), P49327;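 active = compounds whose normalised, plate-corrected inhibition of enzyme fluorescence in the single-dose primary screen is 50% or more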;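 also: 0% = DMSO with enzyme and 100% = substrate without enzyme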
NR3A LBD binder: binders of NR3A ligand-binding domain, primary screen, biophysical, differential scanning fluorimetry, uHTS | 340,000 tested, 2.5% active | NR3A LBD differential scanning fluorimetry, Tm shift; 0% = protein alone, 100% = glycine-bound protein | Glutamate receptor ionotropic, NMDA 3A (GRIN3A) ligand-binding domain | Tm shift relative to glycine control, % at 25 µM | AID 1259313, 2017;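 active = melting temperature shift of at least 10% of the positive control shift, at one fixed dose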
rCAG binder: binders of r(CAG) RNA repeats, primary screen, biochemical, fluorescence; AID 651821, 2012; r(CAG) RNA repeat, TO-PRO-1 dye displacement fluorescence; 370,000 tested, 1.3% active; inhibition, % at 3 µM;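 active = inhibition above the plate cutoff, the mean of all test compounds on that plate plus 3 SD, cut at about 35% in these data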;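 also: 0% = DMSO alone and 100% = 100 µM mitoxantrone as full dye displacement; higher means more dye released from RNA so lower well fluorescence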
Myeloid diff 2: induction of myeloid progenitor differentiation, primary screen, cell-based, flow cytometry, MLPCN library | ER-HoxA9 myeloid progenitors, lysozyme-GFP differentiation | calls only at 10 µM | 360,000 tested, 1% active;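 active = normalized GFP-positive differentiation at or above the plate's own cutoff, the solvent-only control mean plus 3 SD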;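 also: cells exposed to compound for four days before flow analysis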
MPTP inh: mitochondrial permeability transition pore inhibitors, primary screen, biochemical, isolated mouse mitochondria, absorbance | Ca2+ swelling absorbance, 30 min | inhibition, % at 10 µM | 360,000 tested, 1.4% active;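 active = inhibition of 50% or more, scaled per plate between neutral and stimulator controls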;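 also: 0% = DMSO wells given calcium and 100% = 1 mM EGTA wells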
MPTP counter: fluorescence retest of MPTP screen hits in isolated mitochondria, single concentration; inhibition, % at 10 µM; membrane potential, Rhodamine 123 fluorescence; AID 624504, 2012; 5,000 tested, 78% active; shares compounds with MPTP inh; in the data active = inhibition above about 22%;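 also: 0% = DMSO vehicle and 100% = positive control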
MPTP abs DR: mitochondrial permeability transition pore inhibitors, dose response, biochemical, absorbance, uHTS hits. 780 tested, 58% active. IC50, µM. shares compounds with MPTP inh. isolated mitochondria swelling. AID 651561, 2012; in the data active = IC50 below about 20 µM
MPTP counter DR: fluorescent counter-screen in isolated mitochondria, dose response, counter-screen for MPTP inhibitor project, biochemical, fluorescence, uHTS hits; isolated mitochondria counterscreen, fluorescence read-out; 780 tested, 49% active; shares compounds with MPTP inh; IC50, µM; in the data active = IC50 below about 80 µM
* = called active by the depositor; i = inactive; ? = inconclusive; . = no result shown. A selection: hits, their analogues and other compounds. The true share with any hit is near 5.7%.

SMILES | FAS TE block | NR3A LBD binder | rCAG binder | Myeloid diff 2 | MPTP inh | MPTP counter | others
CN(CC/C=C1/c2ccccc2CSc2ccccc21)CCCO | -12.7 | -5.5 | -2.3 | i | -1.0 | .
CCCSc1ccc([C@H]2N[C@@](Cc3ccccc3)(C(=O)OC)[C@H]3C(=O)N(CC)C(=O)[C@@H]23)cc1 | 29.8 | -2.9 | -4.3 | i | 0.3 | .
Fc1cccc(NC(=S)Nc2ccc(Br)cc2)c1 | 10.6 | 27.3* | 7.4 | i | 110.2* | 96.1*
CCCCCCCCCCn1ccc(=N)cc1 | 3.6 | -3.8 | 0.3 | ? | 64.8* | 89.6*
Nc1c(C(=O)O)sc2nc(-c3ccccc3)c3c(c12)CCCC3 | 14.7 | -1.0 | 18.3 | i | 1.8 | .
Cc1[nH]n(-c2ccccc2)c(=O)c1C(c1ccccc1[N+](=O)[O-])C(C#N)C#N (stereo not drawn) | -3.7 | -1.2 | 7.5 | i | 2.9 | .
O=C(Nc1cccc(C(F)(F)F)c1)OCCN1CCN(Cc2ccccc2)CCC1=O | 4.3 | -1.9 | -7.8 | i | 98.3* | 89.8*
Cn1nc(C(F)(F)F)c(-c2ccc(Br)cc2)c1NC(=O)Nc1ccc(F)cc1F | 31.4 | 9.4 | -1.6 | i | 76.5* | 84.2*
O=C(CN(c1cccc(C(F)(F)F)c1)S(=O)(=O)c1ccc(Cl)c([N+](=O)[O-])c1)NCc1ccc(F)cc1 | 43.9 | 5.3 | 5.5 | ? | 74.3* | 66.6*
COc1ccc(OC)c2c1C(=O)c1ccccc1C2=O | . | -2.2 | -13.3 | . | . | .
